ELG1 genotoxic = genotoxicity induction in ELG1-luciferase HEK293T cells; HEK293T ELG1-luciferase reporter, luminescence, 16 h; Potency, µM (titrated, usually from 46 µM), usual class: activators; hit rate 1.3% among 330,000; AID 504466; further: nearly all actives have a fitted effect of over 60% in size
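After overnight (16 hr) compound treatment at 37 °C, ELG1-luciferase HEK293T cells were lysed with ONE-Glo; luminescence quantified 30 min later at room temperature.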
MCF10A rerep = induces DNA re-replication in MCF 10a normal breast cells | MCF 10A DNA re-replication, Hoechst nuclear intensity, 48 h | Potency, µM (top dose mostly 46.1 µM), hits mostly activators | hit rate 2.9% among 350,000 | AID 624296; further: nearly all actives have a fitted effect of over 50% in size
AT treatment = potential ataxia-telangiectasia treatments restoring KAP-1 phosphorylation; Potency, µM (titrated, usually from 57.5 µM), actives largely listed as activators; hit rate 0.19% among 320,000; F2112 A-T fibroblasts, KAP-1 phosphorylation AlphaLISA; neocarzinostatin DNA damage 30 min before lysis; AID 485349; further: nearly all actives have a fitted effect of over 45% in size
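hTERT-immortalized A-T patient fibroblasts (F2112), 500 cells/well in OPTI-MEM, 1% FBS, got compounds for 60 min, then NCS for 30 min at 37C. Lysates were then assayed for phospho-KAP-1 by AlphaLISA (anti-pKAP1 donor, anti-KAP1 acceptor beads), 6 hr at 25C.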
p53 reactivator = restores transcriptional activity of mutant p53. H1299 p53-A138V BP100-luciferase reporter, luminescence, 24 h. Potency, µM (doses to about 92.2 µM), usual class: activators. hit rate 0.063% among 320,000; further: nearly all actives have a fitted effect of over 45% in size
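H1299 (p53-null), stable ts p53-A138V + BP100-Luc; 1000 cells/well, Opti-MEM/10% FBS; cpd 4 pt, 1:5; 24 h, 37 deg C, 5% CO2; detection reagent 10 min RT; luminescence.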
SW480 rereplic = inducers of DNA re-replication in SW480 colon cancer cells | SW480 DNA re-replication, Hoechst DNA content imaging, 48 h | Potency, µM (top dose mostly 46.1 µM), hits mostly activators | hit rate 1.8% among 340,000 | AID 624297; further: nearly all actives have a fitted effect of over 55% in size
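Quantitative HTS format with DMSO vehicle controls; 48 hr drug incubation at 37 C, then 40 min Hoechst staining and scanning imager measurement at 405 nm excitation.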
ELG1 DNA repair = blocks ELG1-dependent DNA repair in HEK293T cells; HEK293T ELG1-luciferase reporter, luminescence, 16 h; DNA damage induced by 5-fluorouridine; Potency, µM (highest dose often 46.1 µM), hits mostly inhibitors; hit rate 2.3% among 330,000; AID 504467; further: nearly all actives have a fitted effect of over 55% in size
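DMSO vehicle served as the neutral condition. Each well held 2,000 cells given 5-fluorouridine plus compound; after 16 hr at 37 °C/5% CO2, ONE-Glo was added and luciferase measured 30 min later.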
Numbers stand for hits; n = inactive; u = inconclusive; x = not tested or not shown; ! = repeats disagree; [ ] = dose if it differs, or a comment. A selection: hits, their analogues and other compounds. The true share with any hit is near 7.1%. The call rests on the fitted dose curve; in most records, active means well fitted curve in the direction sought with a large enough effect; inconclusive means small, poorly fitted or top-dose-only effect, or another doubt; inactive means no such curve, though single readings can be large; an effect the other way counts as inactive or inconclusive.

SMILES | ELG1 genotoxic | MCF10A rerep | AT treatment | p53 reactivator | SW480 rereplic | ELG1 DNA repair
Fc1ccc(Nc2nc(N3CCOCC3)nc(N3CCOCC3)n2)cc1Cl | n | n | n | n | 18.4µM | u
Cc1cc(NC2CCCCC2)nc(NCc2ccccc2)n1 | n | u | n | n | 15µM | u
Cc1cc2c(C)nc(-c3ccccc3)nc2o1 | 16µM | n | n | n | n | u
Cc1cc(O)c2c(c1)OC1(C)CCC3C(C)(C)CCCC34COC2C14 (stereo unspecified) | x | u | x | x | n | x
Cc1cc(-c2ccccc2)nc(SCC(=O)c2cccc([N+](=O)[O-])c2)n1 | n | u | n | n | 16µM | n
O=C(Nc1ccc(N2CCN(C(=O)c3ccco3)CC2)cc1)c1ccc(Br)cc1 | n | n | n | n | n | n
CCc1ccc(N2CCN(S(=O)(=O)CC34CCC(CC3=O)C4(C)C)CC2)cc1 (stereo unspecified) | n | u | n | x | u | n
CSc1nsc(/C=C/Nc2ccc(O)cc2C)c1C#N | n | u | n | n | 23.1µM | u
C=CCn1c(=S)[nH]c2nc3c(cc2c1=O)CCCC3 | 16µM | u | n | u | n | n
CNc1oc(/C=C/c2cccc(OC)c2)nc1C#N | 21µM | 21µM | n | x | 18µM | u
CC(C)CSC1=NSC2=NC(=O)/C(=C\c3cccs3)C(=N)N12 | n | 21µM | n | u | n | u
Oc1ccc(/C=C/c2ccc3ccccc3n2)cc1 | 0.259µM | u | n | n | 18.4µM | u
Cc1ccccc1C(=O)N1CCN(c2ccc(NC(=O)c3ccco3)cc2Cl)CC1 | n | u | n | n | n | 2.1µM
COc1cc2c(cc1OC)C(C)N(C(=O)Cn1ncc3c1-c1cc(C)ccc1OC3)CC2 (stereo unspecified) | n | n | n | n | n | 18.4µM
O=C(CNC(=O)c1ccccc1Cl)OC1CCOC1=O (stereo unspecified) | n | n | n | n | n | n
C=CCOC(=O)C1=C[C@H](C2CCCCC2)C[C@H](OCc2ccc(CO)cc2)O1 | x | n | x | x | n | x
COc1ccc(CCC(=O)Nc2ccc(C)c(S(=O)(=O)N(C)C)c2)cc1OC | n | n | n | n | n | u
C=CCNc1nc(Nc2ccc(-c3nc4ccccc4o3)cc2)nc(N2CCOCC2)n1 | n | u | n | n | u | 14.6µM
N#Cc1c(NC(=O)CSc2nc(N)cc(=O)[nH]2)sc2c1CCCCCC2 | n | n | n | n | n | u
c1ccc(OCCOCCN2CCN(C(c3ccccc3)c3ccccc3)CC2)cc1 | n | u | n | n | 8.2µM | n
CCOC(=O)N1CCN(C(=O)CCc2ccc(S(=O)(=O)NCCc3ccccc3)cc2)CC1 | n | n | n | n | n | 15µM
COc1ccc(Cc2nc(-c3cccs3)no2)cc1 | u | n | n | n | n | u
Cc1sc2ncnc(NCCN3CCOCC3)c2c1C | n | n | n | n | n | 18.4µM
CC(OC(=O)CCOc1ccccc1)C(=O)Nc1ccc(Cl)cn1 (stereo unspecified) | n | 16.4µM | n | n | u | n
CC(=O)NN1C(=O)c2ccccc2NC1c1ccc([N+](=O)[O-])o1 (stereo unspecified) | n | n | n | n | 23µM | n
SMILES | ELG1 genotoxic | MCF10A rerep | AT treatment | p53 reactivator | SW480 rereplic | ELG1 DNA repair
Cc1ccc(S(=O)(=O)c2c(C)nn(C(C)(C)C)c2OC(=O)c2ccco2)cc1 | n | 13µM | n | n | n | u
CCCOc1ccc(-c2nc(-c3ccc([N+](=O)[O-])cc3)cs2)cc1 | n | n | n | n | n | n
COc1ccc(C(=O)N2N=C(c3ccc(NS(C)(=O)=O)cc3)CC2c2cccs2)cc1 (stereo unspecified) | n | n | n | n | n | 18.3µM
Fc1ccc(CN2CCN(C(c3ccccc3)c3ccccc3)CC2)cc1 | n | n | u | x | n | n
Cc1nc(C)c(-c2csc(Nc3ccccn3)n2)s1 | u | n | n | n | n | u
Cc1ccc(-n2cc(C(=O)c3ccc(N4CCN(C)CC4)cc3)nn2)cc1Cl | n | 0.73µM | n | n | n | n
COc1ccc(NC2=NC(=S)N(c3ccccc3C)C23CCCCC3)cc1 | n | n | n | n | n | n
Nc1nnnn1/N=C/C=C/c1ccccc1 | u | n | n | n | n | u
Cc1cc(C)cc(Nc2nc(-c3ccc(S(=O)(=O)N4CCCC4)cc3)cs2)c1 | n | n | n | n | n | 23.1µM
O=C(CCCOc1ccccc1)N1CCN(c2ccccn2)CC1 | 2.1µM | n | n | u | n | u
Cc1nn(C)c(Cl)c1CN1CCCC(C(=O)Nc2cccc(-n3cccn3)c2)C1 (stereo unspecified) | n | n | n | n | n | 16.4µM
O=C(CCl)N1CCN(S(=O)(=O)c2ccc3c(c2)OCCCO3)CC1 | n | 4.1µM | n | n | u | 18µM
O=C(CN1C(=O)c2ccccc2S1(=O)=O)Nc1ccccc1C(=O)NCc1ccco1 | n | n | x | n | n | n
Cc1ccc(S(=O)(=O)NCC(=O)OCCOc2cccc(Cl)c2)cc1 | n | n | n | n | n | n
O=C(Nc1ccc(Cl)cc1)Nc1cc([N+](=O)[O-])ccc1F | n | n | n | n | n | 13µM
COc1nc(C)nc2c1sc1nc3c(cc12)COC(C)(C)C3 | 8.2µM | n | n | u | n | u
Cc1cc(C(=O)Cn2nc(C(=O)O)c3ccccc3c2=O)c(C)n1CCc1ccc(Cl)cc1 | n | n | n | n | n | 8.2µM
C=CCn1c(=S)[nH]c2ccc(Br)cc2c1=O | n | n | n | n | n | u
COc1cnc(-c2ccccn2)nc1Sc1ccc(F)cc1 | n | n | n | n | n | 21µM
